Reference: PubChem BioAssay (NCATS)
Several values for one entry are separate records, joined by “and”; a condition that tells them apart may be missing. Equal entries are not always repeated. Inconclusive results are not listed. Activity calls are given as the source filed them. The call rests on the fitted dose curve; in most records, active means well fitted curve in the direction sought with a large enough effect; inconclusive means small, poorly fitted or top-dose-only effect, or another doubt; inactive means no such curve, though single readings can be large; an effect the other way counts as inactive or inconclusive.

Tests used:
[1] = qHTS Assay for Identifying Gametocytocidal Compounds (AID 743244);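 further: on the % scale 0 is the no-effect control and ±100 the full control effect; actives lower the fluorescent signal which means gametocytes are killed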; details: P. falciparum 3D7 stage III-V gametocytes, alamarBlue, 72 h; max response: active compounds read low
Outline: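 In this qHTS viability screen, late-stage 3D7 gametocytes are incubated with compound for 72 h, then with alamarBlue for 24 h; reduced resorufin fluorescence marks killing.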

[2] = qHTS for compounds that reverse cellular toxicity of Amyloid beta (A-beta) peptide in yeast: LOPAC Validation Assay (AID 720559);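 further: plate controls were DMSO for no effect and equimolar ferric chloride plus clioquinol rescue for full effect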
Outline: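 Yeast expressing toxic A-beta grown with pinned compounds at 30 C for 48 hr. Growth measured as absorbance at 600 nm; data normalized to DMSO and to an equimolar FeCl3/clioquinol mixture as positive control.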

[3] = qHTS for Activators of Parkin Expression: LOPAC Validation Assay (NLuc Reporter) (AID 720572;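 further: 0% = DMSO and 100% = positive control compound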)
Outline: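 Neuronal line stably carrying a FLuc/NLuc coincidence reporter under the Parkin promoter, seeded 24 h, then dosed in 7-point series for 24 h at 37 C. NLuc luminescence read after FLuc; normalized to DMSO and positive control (100%).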

[4] = qHTS for Activators of Parkin Expression: LOPAC Validation Assay (FLuc Reporter) (AID 720573;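 further: 0% = DMSO and 100% = positive control compounds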)
Outline: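 Neuronal cell line stably expressing FLuc/NLuc coincidence reporter under the Parkin promoter, 1,500 cells/well, dosed 24 h after seeding in 7-point series for 24 h at 37 C. FLuc luminescence read; normalized to DMSO and positive control (100%).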

[5] = target: T1, Hexokinase-4 (Homo sapiens) + Glucokinase regulatory protein (Homo sapiens) (UniProt P35557+Q14397); assay: qHTS assay for inhibitors of recombinant human GCK-GKRP interaction: Diaphorase-coupled assay (AID 743205)
T1 sequence (P35557 whole entry, looked up): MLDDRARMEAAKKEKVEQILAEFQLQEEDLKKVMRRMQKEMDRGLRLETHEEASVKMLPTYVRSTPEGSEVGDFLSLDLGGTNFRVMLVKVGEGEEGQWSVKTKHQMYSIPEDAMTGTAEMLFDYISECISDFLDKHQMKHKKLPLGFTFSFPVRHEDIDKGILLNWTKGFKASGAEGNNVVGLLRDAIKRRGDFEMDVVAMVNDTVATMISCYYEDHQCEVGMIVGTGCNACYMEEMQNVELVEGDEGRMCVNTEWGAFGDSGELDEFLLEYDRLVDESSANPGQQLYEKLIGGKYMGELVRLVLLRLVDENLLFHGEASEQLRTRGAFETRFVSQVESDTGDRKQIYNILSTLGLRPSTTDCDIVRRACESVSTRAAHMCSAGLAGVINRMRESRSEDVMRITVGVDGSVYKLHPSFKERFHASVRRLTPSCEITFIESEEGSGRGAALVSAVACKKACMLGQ
T1 sequence (Q14397 whole entry, looked up): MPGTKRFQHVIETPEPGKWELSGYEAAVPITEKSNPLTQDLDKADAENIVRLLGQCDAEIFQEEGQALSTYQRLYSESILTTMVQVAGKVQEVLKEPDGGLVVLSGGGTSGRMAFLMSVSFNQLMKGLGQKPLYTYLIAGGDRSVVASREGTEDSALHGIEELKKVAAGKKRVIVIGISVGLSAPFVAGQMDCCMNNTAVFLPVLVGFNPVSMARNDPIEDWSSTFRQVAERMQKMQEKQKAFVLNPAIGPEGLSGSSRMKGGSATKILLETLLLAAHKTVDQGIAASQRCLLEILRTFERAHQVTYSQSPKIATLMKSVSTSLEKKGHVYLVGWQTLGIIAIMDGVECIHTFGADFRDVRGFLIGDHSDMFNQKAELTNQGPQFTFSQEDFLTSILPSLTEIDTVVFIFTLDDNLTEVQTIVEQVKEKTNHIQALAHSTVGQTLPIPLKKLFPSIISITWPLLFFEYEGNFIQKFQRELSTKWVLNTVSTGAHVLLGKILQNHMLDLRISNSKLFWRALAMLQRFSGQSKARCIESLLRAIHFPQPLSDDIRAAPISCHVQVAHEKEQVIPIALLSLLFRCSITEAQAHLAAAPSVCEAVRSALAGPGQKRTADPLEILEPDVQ
Outline: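 Compounds pre-incubated 20 min with substrate, then 10 nM GST-GCK with 10 nM FLAG-GKRP added. GCK activity coupled via G6PDH and diaphorase to resorufin (5 mM glucose, 0.4 mM ATP, 0.15 mM NADP+, pH 7.6), read kinetically over 30 minutes at Ex 525/Em 590 nm.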

[6] = target: T1, Hexokinase-4 (Homo sapiens) + Glucokinase regulatory protein (Homo sapiens); assay: qHTS assay for inhibitors of recombinant human GCK-GKRP interaction: ADP-Glo assay (AID 743206);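 further: plate controls were DMSO plus enzyme for no effect and no enzyme for full effect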
Outline: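 GST-GCK and FLAG-GKRP (15 nM each in the dispensed mix, with 2 uM S6P) react with 0.4 mM ATP and 5 mM glucose (final) in Hepes pH 7.6 for 60 min at room temperature. ADP is measured by ADP-Glo luminescence.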

[7] = target: T1, Hexokinase-4 (Homo sapiens) + Glucokinase regulatory protein (Homo sapiens); assay: qHTS assay for inhibitors of recombinant human GCK-GKRP interaction: HTRF assay (AID 743207);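 further: 0% = DMSO with GCK present and -100% = DMSO wells lacking GCK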
Outline: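 HTRF binding of 5 nM GST-GCK and 5 nM FLAG-GKRP with 2 uM S6P in pH 7.1 Hepes buffer (MgCl2, KCl, DTT, Tween 20, BSA). Anti-FLAG XL665 and anti-GST donor added, 60 min at room temperature; 665/615 nm read, normalized to with- and without-GCK controls.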

Measured: max response

Nc1ccc(C(=O)Nc2ccccc2N)cc1
inactive: [1] 0.176%

O=C1CCC(c2ccc(-n3ccnc3)cc2)=NN1
inactive: [2] | [3] | [4] | [5] | [6] | [7] | [1] -0.884% and -6.59%

C1CCc2nnnn2CC1
inactive: [2] | [3] | [4] | [5] | [6] | [7] | [1] -4.71%

C[C@]12C=CC(=O)C=C1CC[C@@H]1[C@@H]2[C@@H](O)C[C@@]2(C)[C@H]1CC[C@]2(O)C(=O)CO
inactive: [1] 0.844%

CCCC1O[C@@H]2C[C@H]3[C@@H]4CCC5=CC(=O)C=C[C@]5(C)[C@H]4[C@@H](O)C[C@]3(C)[C@]2(C(=O)CO)O1 (some centres undefined)
inactive: [2] | [3] | [4] | [5] | [6] | [7] | [1] -5.95% and 18.2%

CNCCC(Oc1ccccc1C)c1ccccc1 (centres undefined)
inactive: [2] | [3] | [4] | [5] | [6] | [7] | [1] 9.68%

CCCn1c(=O)[nH]c(=O)c2[nH]cnc21
inactive: [5] | [6] | [7] | [1] 20.2% and 5.21%

C[C@H](CCC(=O)O)[C@H]1CC[C@H]2[C@@H]3C(=O)C[C@@H]4CC(=O)CC[C@]4(C)[C@H]3CC(=O)[C@]12C
inactive: [1] 6.84%

COc1cc(-c2ccc(=O)[nH]n2)ccc1OC(F)F
inactive: [1] -3.31%

CC(=O)CC(c1ccc([N+](=O)[O-])cc1)c1c(O)c2ccccc2oc1=O (centres undefined)
inactive: [1] 29.4%

C[C@@H]1C[C@H]2[C@@H]3C[C@H](F)C4=CC(=O)C(Cl)=C[C@]4(C)[C@@]3(F)[C@@H](O)C[C@]2(C)[C@@]1(O)C(=O)CO
inactive: [1] 5.34%

CCC(=O)c1c(O)cc(O)cc1O
inactive: [1] 19%

CC(CCc1ccccc1)NCC(O)c1ccc(O)c(C(N)=O)c1 (centres undefined)
inactive: [2] | [3] | [4] | [5] | [6] | [7] | [1] 16.8%

CCC(C(=O)OCCN(CC)CC)c1ccccc1 (centres undefined)
inactive: [1] -1.81%

CCN1CCN(c2cc3c(cc2F)c(=O)c(C(=O)O)cn3C2CC2)CC1
inactive: [1] 1.09%

Cc1ccc(Nc2c(F)cccc2Cl)c(CC(=O)O)c1
inactive: [1] 0.561%

O=C(O)c1cc2cc(Cc3cccnc3)ccc2o1
inactive: [2] | [3] | [4] | [5] | [6] | [7] | [1] 2.09% and 51.2%

C[C@H](O)C(=O)Nc1c(I)c(C(=O)NC(CO)CO)c(I)c(C(=O)NC(CO)CO)c1I
inactive: [1] 9.34%

Nc1cc(Cl)c(NC2=NCCN2)c(Cl)c1
inactive: [2] | [3] | [4] | [5] | [6] | [7] | [1] -0.108% and 36.5%
